Where “and” joins values, the source holds several entries; their conditions need not be identical. Equal values may be shown once. In all, about 75,000 compounds went through this assay and about 5,700 (7.6%) were called active. Inconclusive results (about 7%) are left out. The sample holds actives, similar compounds and a random draw of the others, so the mix is not that of the screen. A number with no mark means an inactive call. Calls come from the whole dose curve; as a rule, active = well fitted inhibition curve with a large enough effect; inconclusive = small, poorly fitted or top-dose-only effect; inactive = no such curve, though single readings can be large or run the other way.
Each compound was assayed against 3-hydroxyacyl-CoA dehydrogenase type-2 (Homo sapiens) (UniProt Q99714) (assay: qHTS Assay for Inhibitors of HSD17B4, hydroxysteroid (17-beta) dehydrogenase 4). Conditions: recombinant HSD17B10, NADH fluorescence kinetic; series mostly up to 57.1 µM; activity change, negative = inhibition: at the top concentration.
How it was run: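 20 nM HADH2, pH 9.0 Tris/Tween; cpd preinc 15 min RT; start w/ 1 mM NAD+ + 90 uM b-hydroxybutyryl-CoA; kinetic fluor ex360/em450 q30s x 4 min; delta last-first.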
% is set by controls: 0 for no effect and ±100 for the full control effect; potency is the fitted concentration of half-maximal effect.
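Note: the protocol describes HADH2 (HSD17B10) and not the HSD17B4 of the title; nearly all actives have a fitted effect of over 70% in size.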

Row | SMILES | activity change, negative = inhibition | Potency
1 | Cc1ccc(F)cc1NC(=O)c1ccc2c(c1)OCO2 | 6.19% | –
2 | CCOC(=O)c1cccc(NC(=O)CN(c2ccc(C)cc2)S(=O)(=O)c2c(C)noc2C)c1 | 5.58% | –
3 | CCC(C)(C)N=C(NC#N)Nc1cccnc1 | -14.3% | –
4 | Cc1ccc(C(CC(=O)O)Nc2nc(N3CCCCC3)nc(N3CCCCC3)n2)cc1 (configuration not stated) | -1.92% | –
5 | CC(C)c1nc2oc3c(N4CCN(C)CC4)ncnc3c2c2c1CCC2 | 11.4% | –
6 | COC(CCN(C)C)(c1ccccc1)c1ccccc1 | 12.6% | –
7 | O=C(COC(=O)C12CC3CC(CC(C3)C1)C2)NCc1ccco1 | -13.9% | –
8 | CNC(=O)CSc1nnc(CCc2ccccc2)n1-c1ccccc1 | -5.46% | –
9 | O=C(O)C1CCN(c2ncnc3ccc(-c4ccccc4C(F)(F)F)cc23)CC1 | -0.266% | –
10 | COC(=O)CNS(=O)(=O)c1ccc(Cc2ccc(S(=O)(=O)NCC(=O)OC)cc2)cc1 | 3.44% | –
11 | COC(=O)c1cnn2c(C(F)(F)F)cc(-c3ccco3)nc12 | – | 25.1 µM (active)
12 | Cc1cc(C(F)(F)F)nn1-c1nc(-c2ccco2)cc(C(F)(F)F)n1 | – | 31.6 µM (active)
13 | O=C(O)C(O)[C@@](O)(Cc1ccc(O)cc1)C(=O)O (some centres not stated) | -0.363% | –
14 | Cc1ccc2nc(CC(=O)c3ccc4ccccc4c3)c(=O)[nH]c2c1 | 5.47% [at 11.4 µM] | –
15 | O=C(c1csnn1)N1CCC[C@@]2(CCN(Cc3nccs3)C2)C1 | 7.36% | –
16 | COc1ccc(/C=C/NC(=O)Cc2ccc(OC)c(OC)c2)cc1 | -1.94% [at 11.4 µM] and 1.41% [at 11.4 µM] | –
17 | CCCCN(CC)CCCNC(=O)CS(=O)(=O)Cc1nc(-c2cccc(OC)c2)oc1C | -8.92% | –
18 | C=CCn1c(N)c(C(=O)OCC(C)C)c2nc3ccccc3nc21 | – | 31.6 µM (active)
19 | O=C(O)c1ccc(COc2c(F)c(F)cc(F)c2F)o1 | – | inactive
20 | COc1cccc(-n2cc3c(c2-c2ccccc2)c(=O)n(C)c(=O)n3C)c1 | -18.6% | –
21 | Cc1cc(NC(=O)CN2CCC(O)(c3cccc(F)c3)CC2)no1 | -0.59% | –
22 | Cc1cccc(OCc2nnc(SCn3nnc4ccccc4c3=O)o2)c1 | -9.02% | –
23 | Cc1c(C(=O)Nc2ccccc2Cl)oc2ccc(S(=O)(=O)N3CCC4(CC3)OCCO4)cc12 | – | 25.1 µM (active)
24 | CC(C)Cn1c(CCC(=O)O)ccc1-c1cccs1 | – | 31.6 µM (active)
25 | Cc1ccc(OCC(O)CN2CCN(CC(O)COc3ccc(C)cc3Cl)CC2)c(Cl)c1 (configuration not stated) | 0.725% | –
26 | O=C(Cl)c1ccccc1[N+](=O)[O-] | 6.57% | –

Row | SMILES | activity change, negative = inhibition | Potency
27 | Fc1ccc2[nH]c3c(N4CCSCC4)ncnc3c2c1 | – | 25.1 µM (active)
28 | COC1[C@H](OC(N)=O)C(O)[C@H](Oc2ccc3c(O)c(NC(=O)c4ccc(O)c(CC=C(C)C)c4)c(=O)oc3c2C)OC1(C)C (some centres not stated) | -5.15% | –
29 | CCCC(C(=O)NCc1ccco1)N(C(=O)CNS(=O)(=O)c1ccccc1)C1CCCC1 (configuration not stated) | 4.33% | –
30 | COCCn1c(=O)c(-c2cc(F)cc(F)c2)nc2cnc(N3CCNCC3)nc21 | – | 25.1 µM (active)
31 | N#CCCN1CCN(S(=O)(=O)c2ccc(S(=O)(=O)NC3CCCCC3)cc2)CC1 | -1.99% | –
32 | Cc1cc(=O)oc(C)c1C(=O)Nc1cnc2ccccc2c1 | -0.842% | –
33 | O=C(Cn1cc2c(n1)CCCCC2)NCCN1CCOCC1 | 5.24% | –
34 | c1ccc(-c2[nH]ncc2-c2nc3ccccc3[nH]2)cc1 | – | 12.6 µM (active)
35 | CC1=C(C(=O)Nc2ccc(Cl)cc2)C(c2ccco2)NC(=O)N1 (configuration not stated) | -1.26% | –
36 | COc1ccc(N2CCN(C(=O)CSc3nnc4ncccn34)CC2)cc1 | -1.15% | –
37 | CC(=O)N(CN1C(=O)C2CC=CCC2C1=O)c1cccc(Cl)c1 (configuration not stated) | 6.21% | –
38 | COc1ccccc1CNc1ncnc2ccc(-c3c(C)noc3C)cc12 | -0.171% | –
39 | CCC(=O)N1CCN=C1SCc1ccc(F)cc1 | 2.13% | –
40 | O=C(OCC(=O)c1cccs1)C1=COCCO1 | 8.65% | –
41 | O=C(Nc1ccc2c(c1)OCCO2)C1CCCN(c2ncccn2)C1 (configuration not stated) | 1.15% | –
42 | Cc1c(C)c2cc3c4c(oc3c(C)c2oc1=O)CCCC4 | -7.6% | –
43 | CCC1=[N+]([O-])C(C)(/C(C)=N\O)N(O)C1(C)C (configuration not stated) | -3.53% | –
44 | Cc1occc1C(=O)Nc1nnc(C2CCCCC2)s1 | 0.212% | –
45 | COc1ccccc1-c1nc(N2CCN(C)CC2)c2ccccc2n1 | 1.29% | –
46 | Brc1cccc(-c2nnc3n2CCC3)c1 | 0.616% | –
47 | Cc1nc(-c2ccc(NC(=O)c3cccs3)cc2)cs1 | – | 25.1 µM (active)
48 | Cn1c(=O)c2c(nc(NCCc3ccccc3)n2Cc2ccccc2)n(C)c1=O | – | 31.6 µM (active)
49 | C[C@@H]1O[C@@H](OC[C@H]2O[C@@H](Oc3c(-c4cccc(O)c4O)oc4cc(O)cc(O)c4c3=O)[C@H](O)[C@@H](O)[C@@H]2O)[C@H](O)[C@H](O)[C@H]1O | -17.4% | –
50 | CN1C(=O)c2ccc(NC(=O)C3CCCCC3)cc2C1=O | – | 25.1 µM (active)
51 | COc1cccc(-c2nc(Nc3ccncc3)c3ccccc3n2)c1 | 5.41% | –
52 | CCOc1nc(OCC)nc(-n2cc(-c3ccccc3)nn2)n1 | -3.82% | –
